# Data as given in ChEMBL document CHEMBL3988442, “University of Dundee, Small-Polar-MMV Screening Library” (2021).
# For some assays here: Results with a measured potency or affinity are listed apart.
# Assays:
# Set-up in all cases: scale not given: direction of the effect not stated beside the values
# [1] = biological target: Protein translocase subunit SecA (Escherichia coli (strain K12)) (UniProt P10408); assay: Assay to Identify E. coli SecA ATPase Inhibitors; type: functional; conditions: 30 µM
# [2] = biological target: T1, Ubiquitin-activating enzyme e1, putative (Leishmania donovani (strain BPK282A1)) (UniProt E9BSI1); assay: Leishmania donovani Ubiquitin Activating Enzyme (LdE1); type: functional; conditions: 30 µM
# T1 sequence (whole entry): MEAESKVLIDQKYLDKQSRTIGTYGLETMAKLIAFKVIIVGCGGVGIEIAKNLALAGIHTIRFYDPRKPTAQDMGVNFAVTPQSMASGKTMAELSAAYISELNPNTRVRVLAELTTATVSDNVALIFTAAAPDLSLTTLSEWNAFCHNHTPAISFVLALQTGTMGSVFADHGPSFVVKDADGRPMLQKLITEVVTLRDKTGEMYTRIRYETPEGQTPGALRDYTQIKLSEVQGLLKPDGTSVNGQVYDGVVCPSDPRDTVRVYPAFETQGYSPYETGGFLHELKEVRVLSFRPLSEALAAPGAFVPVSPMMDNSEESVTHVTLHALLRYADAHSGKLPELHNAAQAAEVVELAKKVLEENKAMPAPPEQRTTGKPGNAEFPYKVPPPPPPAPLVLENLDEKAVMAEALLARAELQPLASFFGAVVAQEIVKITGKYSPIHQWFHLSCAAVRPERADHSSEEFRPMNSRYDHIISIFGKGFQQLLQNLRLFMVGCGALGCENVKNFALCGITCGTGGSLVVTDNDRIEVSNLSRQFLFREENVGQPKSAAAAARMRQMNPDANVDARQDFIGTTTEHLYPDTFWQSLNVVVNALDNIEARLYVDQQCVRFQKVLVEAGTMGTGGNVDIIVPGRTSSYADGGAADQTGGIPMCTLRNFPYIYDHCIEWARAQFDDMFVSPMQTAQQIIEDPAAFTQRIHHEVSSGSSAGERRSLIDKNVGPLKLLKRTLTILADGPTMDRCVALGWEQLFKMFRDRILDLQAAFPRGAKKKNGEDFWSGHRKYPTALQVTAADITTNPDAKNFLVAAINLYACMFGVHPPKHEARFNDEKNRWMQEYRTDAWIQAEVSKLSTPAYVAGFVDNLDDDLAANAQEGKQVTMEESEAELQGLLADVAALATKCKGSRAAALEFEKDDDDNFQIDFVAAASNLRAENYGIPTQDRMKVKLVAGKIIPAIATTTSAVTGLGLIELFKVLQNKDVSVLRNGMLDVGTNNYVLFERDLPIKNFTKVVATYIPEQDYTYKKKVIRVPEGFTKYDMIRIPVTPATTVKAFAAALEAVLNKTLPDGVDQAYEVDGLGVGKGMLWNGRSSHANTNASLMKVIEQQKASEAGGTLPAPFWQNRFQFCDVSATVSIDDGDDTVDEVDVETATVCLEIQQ
# [3] = biological target: AMP-activated protein kinase, AMPK (Homo sapiens) (UniProt P54646+O43741+P54619+Q9UGJ0+Q9Y478+Q13131+Q9UGI9); assay: AMP-dependent Kinase enzyme assay. An in vitro enzyme assay that detects ADP turnover that is directly proportional to AMPK activity. This uses naive AMPK that is activated during the assay with MK-8722; type: functional; conditions: 30 µM
# [4] = biological target: Sialic acid-binding Ig-like lectin 9 (Homo sapiens) (UniProt Q9Y336); assay: Hs-Siglec9 ALPHAscreen SOP 20170721; conditions: 10 µM
# Trypanosoma cruzi = assay: Trypanosoma cruzi phosphomannomutase and mannose-1-phosphate guanylyltransferase assay; type: functional; conditions: 10 µM
# [5] = biological target: T2, Arginase-2, mitochondrial (Homo sapiens) (UniProt P78540); assay: in vitro enzyme assay to detect the production of urea directly proportional to the activity of Arginase II; type: functional; conditions: 33.3 µM; note: in the data most compounds retested in dose-response had high values
# T2 sequence (whole entry): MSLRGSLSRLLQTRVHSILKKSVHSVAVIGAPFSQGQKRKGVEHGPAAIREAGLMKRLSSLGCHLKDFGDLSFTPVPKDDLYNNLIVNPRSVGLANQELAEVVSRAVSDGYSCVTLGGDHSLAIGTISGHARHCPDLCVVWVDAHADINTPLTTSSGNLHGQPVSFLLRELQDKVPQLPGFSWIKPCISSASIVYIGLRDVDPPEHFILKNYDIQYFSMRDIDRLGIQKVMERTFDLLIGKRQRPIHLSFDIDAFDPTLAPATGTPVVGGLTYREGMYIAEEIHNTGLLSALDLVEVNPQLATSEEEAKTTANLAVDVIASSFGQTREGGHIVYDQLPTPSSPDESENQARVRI
# [6] = biological target: T3, Proteasome subunit beta (Trypanosoma cruzi) (UniProt O96673); assay: Trypanosoma cruzi proteasome chymotrypsin-like activity (TcProtChymo) assay.; note: in the data most compounds retested in dose-response had high values; type: functional; conditions: 9.37 µM
# T3 sequence (whole entry): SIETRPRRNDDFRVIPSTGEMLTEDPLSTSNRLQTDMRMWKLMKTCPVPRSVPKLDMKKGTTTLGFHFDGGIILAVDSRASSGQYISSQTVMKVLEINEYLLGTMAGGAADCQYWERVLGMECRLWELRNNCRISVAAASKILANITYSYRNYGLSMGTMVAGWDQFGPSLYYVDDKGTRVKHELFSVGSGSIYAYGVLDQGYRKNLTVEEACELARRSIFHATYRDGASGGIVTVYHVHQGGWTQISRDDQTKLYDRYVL
# Homo sapiens = species on record: Homo sapiens; assay: To identify inhibition of the IFN signalling (Jak-Stat) pathway via expression of an eGFP reporter gene under the control of an IFN-stimulated response element (ISRE) containing MxA promoter.; type: functional; conditions: 30 µM
# [7] = biological target: T4, Tyrosyl-tRNA synthetase, putative (Trypanosoma cruzi (strain CL Brener)) (UniProt Q4DSP6); assay: Trypanosoma cruzi tyrosyl tRNA synthetase (TcYRS) _High Tyrosine SOP; type: functional; conditions: 30 µM; note: in the data most compounds retested in dose-response had high values
# T4 sequence (whole entry): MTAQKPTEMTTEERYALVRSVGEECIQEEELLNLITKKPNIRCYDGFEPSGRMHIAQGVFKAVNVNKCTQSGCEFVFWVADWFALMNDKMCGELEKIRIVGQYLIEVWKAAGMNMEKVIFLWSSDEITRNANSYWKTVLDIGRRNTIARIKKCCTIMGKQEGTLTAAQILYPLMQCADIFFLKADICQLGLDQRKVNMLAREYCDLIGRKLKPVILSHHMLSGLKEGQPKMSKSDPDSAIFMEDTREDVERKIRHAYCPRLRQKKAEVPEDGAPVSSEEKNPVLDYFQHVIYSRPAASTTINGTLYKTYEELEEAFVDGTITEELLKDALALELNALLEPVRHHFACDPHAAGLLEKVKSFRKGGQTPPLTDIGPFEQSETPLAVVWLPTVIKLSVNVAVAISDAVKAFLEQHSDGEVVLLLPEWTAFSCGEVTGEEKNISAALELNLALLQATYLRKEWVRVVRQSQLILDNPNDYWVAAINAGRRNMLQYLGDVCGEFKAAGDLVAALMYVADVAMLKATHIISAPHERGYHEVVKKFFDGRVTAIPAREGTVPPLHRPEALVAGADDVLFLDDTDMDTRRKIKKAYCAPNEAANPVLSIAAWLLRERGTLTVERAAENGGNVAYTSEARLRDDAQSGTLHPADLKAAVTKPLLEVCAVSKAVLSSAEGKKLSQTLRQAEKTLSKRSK
# [8] = biological target: T4, Tyrosyl-tRNA synthetase, putative (Trypanosoma cruzi (strain CL Brener)); assay: Trypanosoma cruzi tyrosyl tRNA synthetase (TcYRS) SOP; type: functional; conditions: 30 µM
# [9] = biological target: Chromo domain-containing protein 1 (Saccharomyces cerevisiae (strain ATCC 204508 / S288c) (Baker's yeast)) (UniProt P32657); assay: ScCHD-1 Enzyme Inhibition Assay; type: functional; conditions: 30 µM; note: in the data most compounds retested in dose-response had high values
# Sequence of Chromo domain-containing protein 1 (Saccharomyces cerevisiae (strain ATCC 204508 / S288c) (Baker's yeast)) (P32657 whole entry, the tested form may be a part): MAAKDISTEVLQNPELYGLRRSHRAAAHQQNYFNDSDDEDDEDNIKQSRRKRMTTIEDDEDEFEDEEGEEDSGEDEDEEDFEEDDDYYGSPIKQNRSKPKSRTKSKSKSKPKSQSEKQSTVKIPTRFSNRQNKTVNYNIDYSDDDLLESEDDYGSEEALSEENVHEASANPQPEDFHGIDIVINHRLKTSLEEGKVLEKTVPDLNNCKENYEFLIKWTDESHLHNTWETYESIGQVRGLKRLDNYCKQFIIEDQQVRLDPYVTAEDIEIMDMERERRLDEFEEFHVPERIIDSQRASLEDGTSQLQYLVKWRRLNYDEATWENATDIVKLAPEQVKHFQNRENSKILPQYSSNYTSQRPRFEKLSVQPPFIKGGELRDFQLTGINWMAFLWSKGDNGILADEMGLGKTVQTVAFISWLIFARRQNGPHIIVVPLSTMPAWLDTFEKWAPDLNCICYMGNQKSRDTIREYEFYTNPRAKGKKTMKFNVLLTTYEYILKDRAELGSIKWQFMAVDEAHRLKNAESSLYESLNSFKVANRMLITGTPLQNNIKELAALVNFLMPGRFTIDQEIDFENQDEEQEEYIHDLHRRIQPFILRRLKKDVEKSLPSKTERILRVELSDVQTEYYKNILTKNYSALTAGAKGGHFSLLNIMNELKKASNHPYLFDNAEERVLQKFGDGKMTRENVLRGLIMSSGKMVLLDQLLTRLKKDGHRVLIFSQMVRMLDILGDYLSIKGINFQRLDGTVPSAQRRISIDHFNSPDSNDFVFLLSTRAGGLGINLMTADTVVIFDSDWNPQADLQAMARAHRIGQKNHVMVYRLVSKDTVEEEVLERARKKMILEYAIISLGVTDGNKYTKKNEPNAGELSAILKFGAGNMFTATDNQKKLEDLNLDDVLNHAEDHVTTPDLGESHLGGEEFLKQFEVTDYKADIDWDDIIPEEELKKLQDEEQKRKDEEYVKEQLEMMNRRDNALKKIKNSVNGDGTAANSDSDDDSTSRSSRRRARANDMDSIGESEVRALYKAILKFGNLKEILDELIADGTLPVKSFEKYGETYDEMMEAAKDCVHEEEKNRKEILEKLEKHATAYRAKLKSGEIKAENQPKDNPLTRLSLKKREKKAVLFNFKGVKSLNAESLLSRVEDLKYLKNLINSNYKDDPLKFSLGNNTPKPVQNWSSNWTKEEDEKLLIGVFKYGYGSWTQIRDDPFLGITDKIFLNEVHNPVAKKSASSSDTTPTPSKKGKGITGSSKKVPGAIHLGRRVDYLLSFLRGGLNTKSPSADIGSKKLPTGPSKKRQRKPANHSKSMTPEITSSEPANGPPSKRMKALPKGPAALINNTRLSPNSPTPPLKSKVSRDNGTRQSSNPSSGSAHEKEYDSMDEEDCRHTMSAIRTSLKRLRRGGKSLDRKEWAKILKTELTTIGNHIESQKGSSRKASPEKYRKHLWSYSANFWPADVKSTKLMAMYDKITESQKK
# Sequence of Sialic acid-binding Ig-like lectin 9 (Homo sapiens) (Q9Y336 whole entry): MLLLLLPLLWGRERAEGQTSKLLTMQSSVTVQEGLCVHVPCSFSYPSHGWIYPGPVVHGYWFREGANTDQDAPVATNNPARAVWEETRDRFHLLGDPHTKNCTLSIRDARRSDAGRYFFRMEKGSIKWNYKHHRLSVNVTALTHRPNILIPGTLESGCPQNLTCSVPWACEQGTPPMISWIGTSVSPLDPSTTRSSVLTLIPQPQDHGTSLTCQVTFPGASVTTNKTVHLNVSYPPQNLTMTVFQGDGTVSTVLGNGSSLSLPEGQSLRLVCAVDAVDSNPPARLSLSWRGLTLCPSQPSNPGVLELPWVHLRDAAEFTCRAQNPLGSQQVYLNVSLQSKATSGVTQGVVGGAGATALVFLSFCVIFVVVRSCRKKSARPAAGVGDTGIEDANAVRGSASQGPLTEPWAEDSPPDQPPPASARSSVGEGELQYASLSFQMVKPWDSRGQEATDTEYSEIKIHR
# Sequence of Protein translocase subunit SecA (Escherichia coli (strain K12)) (P10408 whole entry): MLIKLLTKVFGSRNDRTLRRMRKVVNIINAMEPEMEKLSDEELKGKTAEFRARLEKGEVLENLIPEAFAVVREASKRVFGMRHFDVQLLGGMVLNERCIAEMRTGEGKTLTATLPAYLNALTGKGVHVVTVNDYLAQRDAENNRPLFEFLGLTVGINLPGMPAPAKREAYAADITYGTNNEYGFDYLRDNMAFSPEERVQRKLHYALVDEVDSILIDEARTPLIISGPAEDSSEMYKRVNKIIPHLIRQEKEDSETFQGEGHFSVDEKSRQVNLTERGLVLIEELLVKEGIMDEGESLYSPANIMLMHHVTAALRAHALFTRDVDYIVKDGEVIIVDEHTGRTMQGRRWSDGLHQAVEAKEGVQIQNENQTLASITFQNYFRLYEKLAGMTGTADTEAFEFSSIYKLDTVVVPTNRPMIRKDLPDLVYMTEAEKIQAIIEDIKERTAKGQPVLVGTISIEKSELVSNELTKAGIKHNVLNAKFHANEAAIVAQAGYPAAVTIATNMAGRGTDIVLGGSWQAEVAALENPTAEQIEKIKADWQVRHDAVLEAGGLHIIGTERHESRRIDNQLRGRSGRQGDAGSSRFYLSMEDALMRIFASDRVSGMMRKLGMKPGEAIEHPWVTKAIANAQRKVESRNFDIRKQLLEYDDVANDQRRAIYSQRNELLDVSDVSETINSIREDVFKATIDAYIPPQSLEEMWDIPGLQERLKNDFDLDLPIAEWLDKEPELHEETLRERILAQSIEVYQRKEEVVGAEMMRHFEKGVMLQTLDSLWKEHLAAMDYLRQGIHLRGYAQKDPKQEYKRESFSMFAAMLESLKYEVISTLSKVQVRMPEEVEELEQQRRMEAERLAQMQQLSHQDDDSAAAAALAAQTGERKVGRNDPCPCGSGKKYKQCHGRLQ
SMILES,Percent Effect [1] [%],Percent Effect [2] [%],Percent Effect [3] [%],Percent Effect [4] [%],Percent Effect (Trypanosoma cruzi) [%],Percent Effect [5] [%],Percent Effect [6] [%],Percent Effect (Homo sapiens) [%],Percent Effect [7] [%],Percent Effect [8] [%],Percent Effect [9] [%]
Cc1cnn(CC2CCCN2C(=O)c2ccc3[nH]nnc3c2)c1 (configuration not stated),-1.48,8.86,-1.94,-8.54,2.97,-2.8,17.5,2.88,1.04,10.1,-4.85
O=C1OCCN1CCc1nc(-c2cc3c4c(c2)CC(=O)N4CCC3)cs1,-8.45,0,4.43,-2.26,-7.87,-0.712,9.97,47.2,0.971,0,-5.4
N#CC(Sc1nnnn1C1CCOCC1)C1CCCCC1 (configuration not stated),-4.28,2.67,0.0297,9.31,-5.55,0.521,7.32,-0.799,3.83,6.17,-4.6
CCc1nnc2n1CC(CNCc1ccncc1)CC2 (configuration not stated),1.7,4.17,-9.25,-5.88,-3.6,5.3,19.6,-6.46,5.26,0,-3.45
CCn1nc(CC(C)C)cc1C(=O)N1CC[C@@H](O)C1,-4.98,18.7,-5.58,22.7,2.82,9.38,12.7,-2.86,3.83,13.6,92.8
NS(=O)(=O)Cc1ccc(CNC(=O)NCC2CCOC2)cc1 (configuration not stated),-1.97,7.79,5.79,-1.36,1.86,3.58,5.09,-5.41,2.86,18.8,-8.13
CCC(=O)N(C)C1CCN(Cc2ncc(C)c(OC)c2C)CC1,-5.54,18.2,-1.36,-0.124,2.25,2.13,18.9,16.3,5.83,19.5,-7.08
CN(Cc1ncc(C(C)(C)C)o1)C1CCCN(c2cccnn2)C1 (configuration not stated),-2.8,15.2,-7.54,-5.13,3.49,2.66,13.2,2.64,12.3,16.5,-3.04
O=C(CCc1cscn1)NS(=O)(=O)c1ccc2ccccc2c1,-4.59,1.39,-10.1,23.9,3.4,4.42,0.877,0.282,8.42,5.13,-4.15
NC(=O)C1CCN(C(=O)Cn2nc(-c3ccccc3)oc2=O)C1 (configuration not stated),-4.97,7.79,1.04,8.76,2.46,-13.8,8.82,-30.7,2.15,13.6,-0.676
O=C1CC(c2cccnc2)C2(CCN(S(=O)(=O)C3CC3)CC2)N1 (configuration not stated),-5.32,8.11,1.06,-2.02,3.42,-4.78,15.3,-9.26,4.32,12.8,2.44
COc1ccc(CN(C)CC2(O)CCN(C(=O)c3cccn3C)C2)cc1 (configuration not stated),-9.44,-1.35,5.12,2.88,-1.78,-7.19,-1.87,11.8,-2.15,-3.9,-10.2
Cc1cn2c(n1)CCC(NC(=O)CCC(F)(F)F)C2 (configuration not stated),-7.86,-7.89,-7.17,16.2,5.51,0.36,3.64,-6.31,3.45,16.1,-6.39
CCN(CC)C(=O)CCn1ncc2c(Cl)cccc21,-0.381,1.33,3.83,7.06,-5.89,-17.1,16.1,0.421,0,2.56,-11.2
CC1CCCN(C(=O)CCc2cccnc2)C1 (configuration not stated),2.47,17.7,0.257,-8.86,-5.57,6.84,7.29,25.3,3.45,16.5,-0.749
Cn1ccnc1SCc1nc(C(C)(C)NC(=O)OC(C)(C)C)no1,-5.41,18.7,-1.15,21.2,5.94,2.08,10.6,21.2,6.01,16.1,-9.46
CCc1nc(CN(C)CC(c2cccs2)N2CCOCC2)no1 (configuration not stated),-2.58,27,-3.84,-3.75,1.76,-2.4,10.6,13.9,6.93,23.2,-7.57
Cc1scc(C(=O)N2CCC3(CCCN(C)C3=O)C2)c1-c1ccccc1 (configuration not stated),-0.994,0,1.8,-1.74,-3.09,1.91,7.41,-8.13,-2.65,9.76,-4.36
COCC1CN(C(=O)c2cccn2C)Cc2ncnn2C1 (configuration not stated),-5.41,5.2,0.668,11.3,9.34,4.14,8.32,9.25,-2.15,11.1,3.71
CC(=O)Nc1nc(C(=O)N2CCCC(n3nc(C)cc3C)C2)cs1 (configuration not stated),-5.42,0,5.38,-3.57,-5.13,-1.8,-7.02,-2.38,-2.46,-11.1,5.41
CCO[C@H]1CO[C@@]2(CCCN(Cc3nc(C)cs3)C2)C1,-0.479,16.4,-4.62,9.84,3.17,-2.4,7.79,-0.894,8.33,18.5,-4.88
Cc1ccc(C)c(-c2csc(N)c2C#N)c1,-2.81,-1.33,-2.97,7.24,0.589,-10,4.99,14.2,-12.7,-12.8,2.05
